Reference: PubChem BioAssay AID485314 (National Center for Advancing Translational Sciences (NCATS), 2010)
Among all 340,000 compounds or so, about 4,500 (1.3%) were called active. About 5% were inconclusive and are not listed. This is one part of a sample in which actives are shown more often than they occur. The call rests on the fitted dose curve; in most records, active means well fitted inhibition curve with a large enough effect; inconclusive means small, poorly fitted or top-dose-only effect, or another doubt; inactive means no such curve, though single readings can be large or run the other way.

The molecules below were run against DNA polymerase beta (Homo sapiens) (UniProt P06746) (assay: qHTS Assay for Inhibitors of DNA Polymerase Beta). Details: Pol beta primer extension/strand displacement, fluorescence kinetic; series mostly up to 114 µM.
How it was run: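 Kinetic readout of DNA synthesis with strand displacement by Pol beta. Compound and 10 nM enzyme sit 15 min at room temperature; 50 nM substrate starts the reaction, read immediately and at 10 min.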
Potency means the concentration at half of the fitted maximal effect.

Potency, active:
CCOc1ccccc1NC(=O)Cc1cccs1 10 µM, O=C(Cc1ccc(S(=O)(=O)N2CCOCC2)s1)NCCC(c1ccccc1)c1ccccc1 22.4 µM, CCCN1CCN(C(=O)Cn2ncc3ccccc32)CC1 12.6 µM, O=C(CCCN1C(=O)/C(=C/c2ccco2)SC1=S)Nc1ccccc1 12.6 µM, Cc1ccc(/C=C/C(=O)Nc2ccc([N+](=O)[O-])c(NC(=O)/C=C/c3ccc(C)o3)c2)o1 11.2 µM, COc1cccc2c(C)c(C(=O)O)[nH]c12 50.1 µM, CC(=O)c1ccc(S(=O)(=O)N2CCN(C(=O)/C=C/c3ccc4ccccc4n3)CC2)cc1 11.2 µM, Cc1cccc(N2CCN(S(=O)(=O)c3ccc4[nH]c(=O)c(=O)[nH]c4c3)CC2C)c1 (stereo not drawn) 25.1 µM, Cn1c(NN)nc2sc3c(c2c1=O)CCC3 89.1 µM, O=C(Cc1ccc(S(=O)(=O)N2CCCC2)s1)NC1CCCCCC1 31.6 µM, O=C(COC(=O)C12CC3CC(CC(C3)C1)C2)NCc1ccco1 14.1 µM, CCC(=O)N1c2ccc(S(=O)(=O)NCc3ccco3)cc2CC1C (stereo not drawn) 0.398 µM, Oc1c(Cl)cc(Cl)c(Cl)c1Cc1c(O)c(Cl)cc(Cl)c1Cl 28.2 µM

Potency, inactive:
CCOC(=O)c1ccc(-c2ccc(/C=C(\C#N)C(=O)Nc3ccc(C)cc3)o2)cc1, Cc1ccc(-n2ncc3c(NCCCn4ccnc4)ncnc32)cc1Cl, Cc1nn(CC(=O)O)c(=O)c2cc3cc(F)ccc3n12, Cc1cccc(NC(=O)CSc2nc(-c3ccco3)cc(C(F)(F)F)n2)c1C, O=C(Nc1ccc(S(=O)(=O)Nc2nccs2)cc1)c1cc(=O)[nH]c2ccccc12, Cc1ccc2cc(CN(c3ccc(C)c(C)c3)S(C)(=O)=O)c(=O)[nH]c2c1, O=C(CSc1ncc(CO)n1Cc1ccc(Cl)cc1)NCc1ccc(F)cc1, Cc1cccc(Cn2c(SCc3ccc(C(=O)N4CCC(C)CC4)cc3)nc3ccncc32)c1, COc1ccccc1-c1ccnc2[nH]n(-c3ccccc3)c(=O)c12, CCCCNC(=O)CSc1nc2n[nH]c(C)c2c(=N)n1-c1cccc(Cl)c1C, Cc1c(Cl)cccc1NC(=O)C(=O)NCCc1csc2nc(-c3ccccc3F)nn12, CCC1C/C(=C/c2cccs2)C(=O)/C(=C/c2cccs2)C1 (stereo not drawn), O=c1[nH]c(SCc2cccc(F)c2)nc2ccccc12, COc1ccc(-n2ccnc(NCCc3ccc(Cl)cc3)c2=O)cc1OC, CCN1CCN(c2ncnc3c2cnn3-c2ccc(C)c(C)c2)CC1, CCc1cccc(OC2OC(CO)C(O)C(O)C2NC(C)=O)c1 (stereo not drawn), Cc1ccccc1CNC(=O)c1cccc(NC(=O)c2nsc3ccccc23)c1, COc1ccc(N2CCN(C(=O)COc3ccc4c(C)cc(=O)oc4c3)CC2)cc1, COc1cc(NC(=O)CN2CCN(S(=O)(=O)c3ccc(Br)cc3)CC2)cc(OC)c1, Cc1cc(C)cc(N(CC(=O)NCCSCc2ccco2)S(C)(=O)=O)c1, O=C(O)c1ccc(Cn2c(SCc3ccc(F)cc3)nc3ccncc32)cc1, CCc1ccc(NC(=O)N2CCN(C(=O)c3nsc4ccccc34)CC2)cc1, COc1cccc(-c2nc(CS(=O)(=O)CC(=O)N3CCN(c4cc(C)ccc4C)CC3)c(C)o2)c1, Cc1ccsc1-c1cc(C(=O)O)c2c(ccc3ccccc32)n1, CCOC(=O)c1cc(-c2ccccc2)n(CCC(=O)Nc2ccccc2CC)c1C, COc1ccc(-c2nc(SCC(=O)N3CCCCC3C)n[nH]2)cc1 (stereo not drawn), COc1ccc(/C=C/C(=O)c2ccc(NS(=O)(=O)c3ccc(C)cc3)cc2)cc1O, CN1C=CC=C/C1=C1\SC(=S)N(Cc2ccccc2)C1=O, CCN(CC)CCOC(=O)c1ccc(NC(=O)CNC(=O)c2ccccc2)cc1, O=C(CCCN1C(=O)/C(=C/c2cccs2)SC1=S)Nc1ccc(O)cc1, CCOC(=O)c1c(C)oc2nc(C)nc(N3CCN(c4ccc(OC)cc4)CC3)c12, O=C(OCc1cc(=O)n2nc(C3CC3)sc2n1)c1ccccc1Cl, Cc1ccc2nc(-c3ccccn3)cc(C(=O)Nc3ccc4c(c3)OCO4)c2c1, Cc1cc(C)nc(N2CCN(c3ncnc4c3oc3ccccc34)CC2)n1, CCSc1nnc(NC(=O)c2cc(=O)c3cc(C)c(C)cc3o2)s1, CCc1ccc(NC(=O)Cn2nnc(C(=O)NCc3ccc(OC)cc3)c2N)cc1, Cc1ccc(-c2nnc(Nc3cccc(Br)c3)c3ccccc23)cc1S(=O)(=O)NCC1CCCO1 (stereo not drawn), Cc1nc2sc(C)c(C)n2c(=O)c1S(=O)(=O)NCCc1ccc(Cl)cc1, O=C(CSc1nc2ccc(Nc3nc(N4CCOCC4)nc(N4CCOCC4)n3)cc2s1)NCc1ccco1, CCC(CC)c1nnc(NC(=O)/C=C/c2ccco2)s1, COc1ccccc1OCC(=O)Nc1nnc2n1CCS2, O=C(CSc1nc2ccccc2o1)N/N=C/c1ccccc1C(=O)O, Cc1cc(=O)oc2ccc(OCC(=O)O)cc12, Cn1cc(S(=O)(=O)N2CCCCCC2)cc1C(=O)N1CCN(c2ccc(F)cc2)CC1, CCn1cc(C(=O)NCc2ccc(C)cc2)c(=O)c2cc(S(=O)(=O)N3CCc4ccccc4C3)ccc21, CCOCCCNC(=O)c1cn(CC)c2ccc(S(=O)(=O)N3CCc4ccccc4C3)cc2c1=O, O=C(/C=C/c1ccco1)Nc1ccc(Oc2ccccc2)cc1, COc1ccc(/C=C2\SC(=S)N(CC(=O)NNC(=O)c3ccncc3)C2=O)cc1, S=C(NCc1ccc2c(c1)OCO2)NCc1ccco1, Cc1c(C(=O)Nc2cccc(Cl)c2)oc2ccc(S(=O)(=O)N3CCOCC3)cc12
